Results: the supplement of paper PMC6555819

Experiments:
Experiment in all cases: PBM binding z-score (relative to random genomic background probes); higher = stronger binding; sequences stand for … in GC…GCGATTGACAGCGTAGAATGAAGG
[1] = tested on: PPARg:RXRa DBDmut IVT, anti-RXR (DBD mutation: RXRa K156A/R161A, NR concentration 270 nM, RXRa partner concentration 90 nM)
Summary of the method: (§1)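 Random background probes are the reference for binding z-scores. These scores derive from regression-normalized fluorescence on custom Agilent 4×180K protein-binding microarrays incubated 1 h with ligand-free nuclear receptor dimers. Binding was detected with antibodies against each partner (one per run).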

[2] = tested on: PPARg:RXRa IVT, anti-PPARg (NR concentration 270 nM, RXRa partner concentration 90 nM)
Summary of the method: as §1

[3] = tested on: PPARg DBDmut:RXRa IVT, anti-PPARg (DBD mutation: PPARg1 K132A/R137A, NR concentration 270 nM, RXRa partner concentration 90 nM)
Summary of the method: as §1

[4] = tested on: PPARg DBDmut IVT, anti-PPARg (DBD mutation: PPARg1 K132A/R137A, NR concentration 270 nM)
Summary of the method: as §1

[5] = tested on: PPARg homodimer (NR concentration 180 nM)
Summary of the method: as §1

[6] = tested on: PXR:RXRa (NR concentration 270 nM, RXRa partner concentration 90 nM)
Summary of the method: as §1

[7] = tested on: PXR homodimer (NR concentration 270 nM)
Summary of the method: as §1

[8] = tested on: RARa:RXR (NR concentration 270 nM, RXRa partner concentration 90 nM)
Summary of the method: as §1

[9] = tested on: RARa homodimer (NR concentration 270 nM)
Summary of the method: as §1

[10] = tested on: RARb:RXRa (NR concentration 270 nM, RXRa partner concentration 90 nM)
Summary of the method: as §1

| Sequence | PBM binding z-score [1] | PBM binding z-score [2] | PBM binding z-score [3] | PBM binding z-score [4] | PBM binding z-score [5] | PBM binding z-score [6] | PBM binding z-score [7] | PBM binding z-score [8] | PBM binding z-score [9] | PBM binding z-score [10] |
| --- | --- | --- | --- | --- | --- | --- | --- | --- | --- | --- |
| CAAACTAGGTCAAGGTCAAAATCGGTTTGTGCCA | 8.64 | 9.04 | 2.23 | 3.4 | 2.8 | 4.7 | 1.74 | 4.78 | 1.1 | 5.1 |
| TTACCAAGGTGAGCTGAAGTCGTTGATCCAACTC | 0.859 | 1.48 | -0.768 | -0.947 | -0.94 | -0.181 | -0.685 | -0.105 | -0.713 | 0.929 |
| ATCTCTACGTAACAAGTTCAGTGAAAGAGAGGAC | -0.487 | 0.36 | 1.13 | 1.51 | 0.708 | 1.56 | 2.01 | 0.741 | 0.878 | 1.46 |
| CGTCCAAGGTAAAGGTCAGTGAAAGAGACTCGAA | 1.42 | 3.27 | -0.427 | -0.748 | 1.81 | 3.05 | 0.298 | 3.83 | 1.38 | 4.61 |
| CCTCGGAGGATAGAAGGTCAGAGCTGTCCGCTTT | 0.306 | 0.12 | -1.89 | -1.62 | 1.56 | 1.38 | -0.0463 | 1.82 | 0.234 | 2.29 |
| CGTACAAGGTCAGCAGGTCAGTGAAAGCGACGTG | 3.86 | 4.79 | 1.35 | 0.315 | 3.51 | 3.82 | 0.382 | 5.17 | 1.11 | 5.23 |
| GGAACGATGGCAAAGTTGATAGCATCTGTCGACG | -0.422 | -0.327 | 0.0385 | -1.16 | -0.819 | -0.402 | -0.23 | -0.727 | -1.19 | -0.325 |
| TATCCTAGGTCATGCGGGCCAGTATAGTGTCGGC | 3.98 | 4.97 | 1.6 | 1.66 | 1.75 | 2.04 | 0.212 | 2.76 | -0.133 | 3.9 |
| GCTCGGAGGACAAGGTCATAGCTTTGTCCGTAGA | 0.27 | 1.58 | -0.805 | -1.25 | 1.11 | 3.46 | 0.287 | 3.71 | -0.351 | 3.79 |
| GTACCAAGGTGAATGGGTCGTTGATGAGTAGGCG | 1.52 | 2.44 | 0.0637 | -0.57 | 1.22 | 0.325 | 0.284 | 0.784 | 0.00879 | 1.64 |
| TCGAGCAGGTTAGGGGCATTCAGAATGGCGTCGA | 0.212 | -0.145 | -1.03 | -1.48 | 0.0489 | 0.241 | -0.0165 | 0.385 | -0.605 | 1.11 |
| ATATGTAGGTTACATCCGGGTCATTGAGGCTATG | 7.27 | 7.27 | 2.02 | 2.36 | 1.82 | 3.65 | 4.12 | 3.65 | 0.615 | 2.38 |
| TCTTGTAGATCTGCAGGTTAAGAAAGCTGGCCAA | 1.64 | -0.0995 | -0.0196 | -0.962 | -0.597 | 0.206 | -0.0786 | 0.383 | -0.894 | 0.204 |
| CAAACTCGGTCAAGGTCAAAGTCGGTTTGTGCCA | 4.82 | 4.77 | 1.56 | 0.439 | 3.17 | 4.98 | 2.66 | 4.81 | 1.43 | 4.49 |
| TCATATAGGTAAAGGTGCAAGTCGAACGATATGA | 3.53 | 3.68 | 0.688 | 1.15 | 0.555 | 0.241 | 0.116 | 0.949 | 0.796 | 0.566 |
| GCTATTAGTTGAAAGGGCACCCGAATGATTCTCG | 0.791 | 0.951 | -0.101 | 0.368 | 1.05 | 0.72 | 0.405 | 1.28 | 0.468 | 1.72 |
| GTAGACAGGTGAAACGCAGGTAACTCAGGGTGGC | 1.08 | 0.827 | -0.547 | -0.798 | -0.292 | -0.0707 | -0.535 | 0.264 | -0.278 | 0.688 |
| ACTCGGAGGACAAAGGTCAGTGCTACGCCAGTGA | 0.807 | 3.58 | 1.11 | -0.05 | 3.66 | 3.7 | 0.26 | 4.7 | 1.27 | 4.5 |
